Measured values reported in ChEMBL document CHEMBL4513149, “CO-ADD screening of MMV (CH) - MMV compounds” (2021).
Results with a measured potency or affinity are listed apart.

Columns and labels:
Klebsiella pneumoniae = conditions: Concentration 20 uM; ASSAY_TEST Inhibition of Bacterial Growth; detection method Absorption (OD600); MEDIA CAMHB; plate type 384well; NBS; CORNING #3640; time 18 hr
Candida albicans = conditions: 20 µM
Cryptococcus neoformans = conditions: Concentration 20 uM; ASSAY_TEST Inhibition of Fungal Growth; detection method Resazurin; Absorption (OD600-OD570); plate type 384well; NBS; CORNING #3640

SMILES | Inhibition (Klebsiella pneumoniae) | Inhibition (Candida albicans) | Inhibition (Cryptococcus neoformans)
COc1cccn2c(C(=O)N3CCCCC3)c(C(F)(F)F)nc12 | 7.08% | 1.9% | -6.15%
COc1ccc(Nc2ccccc2NC(=O)c2ccc(O)nc2)cc1 | -2.41% | 1.42% | -7.76%
O=C(NC1CCCCC1)N1CCN(Cc2ccc3c(c2)OCO3)CC1 | 10.77% | 0.64% | -16.64%
O=C(NC1CC1)c1ccc(N2CCC(Cc3ccccc3)CC2)nc1 | 19.39% | 4.1% | -7.07%
O=C(NCCN1CCCC1)c1cc(NCCN2CCOCC2)nc2ccc(Cl)cc12 | 16.49% | 2.97% | -7.83%
Cc1ccc(C(=O)Nc2ccc(S(=O)(=O)O)c3cc(S(=O)(=O)O)cc(S(=O)(=O)O)c23)cc1NC(=O)c1cccc(NC(=O)Nc2cccc(C(=O)Nc3cc(C(=O)Nc4ccc(S(=O)(=O)O)c5cc(S(=O)(=O)O)cc(S(=O)(=O)O)c45)ccc3C)c2)c1 [SURAMIN] | 17.11% | 39.2% | 2.45%
CC(C)n1ncc2c(C(=O)NCC(c3cccs3)N3CCOCC3)cc(-c3ccccc3)nc21 (stereo unspecified) | 8.44% | 4.59% | -15.65%
Cc1ccc(NC(=O)CC2COc3ccccc3O2)cc1Cl (stereo unspecified) | 11.14% | 2.65% | -13.17%
Cc1ccc2nc(C)c(-c3ccn(Cc4ccccc4)n3)n2c1 | 14.88% | 3.75% | -8.36%
CCN(CC)C(=O)N1CCN(C)CC1 [DIETHYLCARBAMAZINE] | 16.19% | 2.79% | -5.92%
COc1ccc(-c2cnc3ccc(NCc4ccc(S(N)(=O)=O)cc4)nn23)cn1 | 16.22% | 4.45% | -9.08%
NC(=O)c1cc(-c2ccsc2)ccc1OCCOc1ccccc1 | 14.24% | 1.34% | -0.49%
O=C(C1CCCCC1)N1CC(=O)N2CCc3ccccc3C2C1 (stereo unspecified) [PRAZIQUANTEL] | 12.46% | 4.53% | -6.4%
COc1ccccc1C(C)NCC(=O)Nc1cc(C(F)(F)F)ccc1Cl (stereo unspecified) | 14.48% | 1.66% | -4.09%
CS(=O)(=O)c1ccc(C(=O)N(CC2CCCO2)c2nc3ccccc3s2)cc1[N+](=O)[O-] (stereo unspecified) | 7.4% | 3.23% | -10.33%
CNC(=O)CNc1nc(-c2ccccn2)nc2scc(-c3ccccc3)c12 | 15.46% | 0.88% | -5.07%
COc1ccc(CN2CCOc3ccc(C(C)(O)CN(C)C)cc3C2)cc1C (stereo unspecified) | 16.19% | 4.72% | -11.35%
N#Cc1ccc(-c2cnc(N)c(-c3ccc(C(N)=O)cc3)n2)cc1 | 16.03% | 4.25% | -3.91%
Clc1ccc(-n2cc(COc3ccnc4ccccc34)nn2)cc1 | 12.62% | 3.14% | -4.84%
Cl.NCCCC(N)(C(=O)O)C(F)F.O (stereo unspecified) [EFLORNITHINE HYDROCHLORIDE] | 11.19% | 2.7% | -9.22%
Cc1cc(O)nc(-n2nc(C)cc2C)n1 | 12% | 69.6% | -1.19%
COc1cncc(-c2cncc(N3CCN(c4ccncc4)CC3)n2)c1 | 19.7% | 3.12% | 4.32%
Cc1nc2ccccn2c1C(=O)NCc1ccc(Cl)cc1 | 17.8% | 2.86% | -5.69%

SMILES | Inhibition (Klebsiella pneumoniae) | Inhibition (Candida albicans) | Inhibition (Cryptococcus neoformans)
COc1ccc(C2=NN(C3CCCCCC3)C(=O)C2(C)C)cc1OCCCCOc1ccc(-c2nn[nH]n2)cc1 | 0.76% | 5.32% | -17.73%
CC1(C)Cc2c(c(N3CCOCC3)nc3snc(Br)c23)CO1 | 3.58% | 13.1% | -2.44%
Cc1[nH]c2cc(F)cc(F)c2c(=O)c1-c1ccc(Oc2ccc(OC(F)(F)F)cc2)cc1 | 5.11% | 3.94% | -10.28%
Nc1ncc(-c2cn[nH]c2)cc1-c1nc2cc(Cl)cnc2[nH]1 | 5.89% | 4.36% | -3.87%
O=C(Cn1ccnc1[N+](=O)[O-])NCc1ccccc1 [BENZNIDAZOLE] | 18.48% | 2.82% | -2.09%
c1ccc2c(c1)CN(CC1CC1)CC1(CCN(Cc3c[nH]c4cnccc34)CC1)O2 | 8.97% | 4.16% | -4.09%
CC1CCCCN1C(=O)NCCc1coc(-c2ccc(F)cc2)n1 (stereo unspecified) | 15.76% | 3.66% | -14.62%
c1ccc(-c2cc(N3CCCCC3)c3ccccc3n2)nc1 | 14.97% | -0.2% | -6.72%
Cc1cc(C(=O)Nc2ccc(-c3ccccc3)cc2)no1 | 16.31% | 4.46% | -3.33%
Nc1ncnc2c1c(Cc1cccc3ccccc13)nn2CC1CCNCC1 | -3.02% | 2.11% | -1.33%
Cc1cc(C)n(-c2ccc(NC(=O)C3CCN(Cc4cnc(C)s4)CC3)cc2)n1 | 8.14% | 2.85% | -6.76%
COc1ccc(N(CCc2cccc(C)n2)C(=O)C2CCCCC2)cc1 | 6.26% | -0.29% | -4.98%
CCOc1ccccc1C(=O)Nc1cccc(-c2nc3ncccn3c2C)c1 | 11.04% | 6.34% | -7.75%
c1cc(C2=NCCN2)cc(-c2cc(-c3ccc(C4=NCCN4)cc3)no2)c1 | 11.59% | 2.32% | -10.15%
Cc1cccc(-c2nc(Nc3ccncn3)c3sccc3n2)n1 | 15.76% | 3.59% | 61.44%
Clc1cccc(CO[C@H]2CCc3ccccc3[C@@H]2n2ccnn2)c1 | 8.29% | 10.9% | -3.55%
COc1ccc2nc(C)cc(OCC(=O)Nc3ccccc3OC)c2c1 | 17.25% | 0.63% | -5.56%
NC(=O)c1cc(Br)ccc1OCCOc1ccccc1 | 10.17% | 10.7% | -9.83%
CCCNC(=O)N1CCC2(CC1)CC(=O)c1cc(C)ccc1O2 | 17.38% | 2.86% | -8.06%
Cc1ccc(Oc2ccc(NC(=O)CNc3ccccc3N3CCCC3=O)cc2)cc1 | 9.79% | 2.74% | -10.82%
CC(C)/N=c1\cc2n(-c3ccc(Cl)cc3)c3ccccc3nc-2cc1Nc1ccc(Cl)cc1 [CLOFAZIMINE] | 13.39% | 5.63% | -11.17%
CCOC(=O)c1c(NC(=O)c2c(F)c(F)c(F)c(F)c2F)sc(C(N)=O)c1C | 11.9% | 5.2% | -6.59%
COc1ccc(C2=NN(C3CCCCCC3)C(=O)[C@@H]3CC=CC[C@H]23)cc1OCCCCOc1ccc(-c2nnn[nH]2)cc1 | 8.89% | 6.64% | -7.83%

SMILES | Inhibition (Klebsiella pneumoniae) | Inhibition (Candida albicans) | Inhibition (Cryptococcus neoformans)
Cc1cc(C)nc(-n2nc(C)cc2Nc2ccccc2)n1 | 15.33% | 11.7% | 39.43%
Nc1ncnc2c1ncn2C[C@@H](O)[C@@H](O)C(=O)O [ERITADENINE] | 17.23% | 3.88% | -6.54%
c1ccc(Oc2ccc(-c3cncc(-c4ccc5[nH]ccc5c4)n3)cc2)cc1 | 5.9% | 4.38% | -8.14%
Cc1ccc(S(=O)(=O)N2CCN(C(=O)c3cc(-c4ccccc4)n[nH]3)CC2)cc1 | -15.32% | 6.95% | -7.39%
CC[C@H](CO)NCCN[C@H](CC)CO.Cl.Cl | 9.73% | 3.25% | 1.15%
Nc1ncc(Br)cc1-c1nc2cc(Cl)cnc2[nH]1 | 20.39% | 9.81% | 7.04%
CCOc1ccc2cc(-c3nn(CC4CCN(C)CC4)c4ncnc(N)c34)ccc2c1.Cl | 14.21% | 4.38% | -9.79%
CC1=NN(c2nc3ccccc3s2)C(=O)C1Cc1cccc2ccccc12 (stereo unspecified) | 10.99% | 19.6% | -5.86%
O=C(Nc1cccc(-c2ccc(NCCCN3CCCC3)nc2)c1)c1ccccc1 | 8.2% | 3.22% | 16.14%
Nc1ncnc2c1c(-c1cnc3ccccc3c1)nn2CC1CCNCC1 | 4.12% | 2.53% | -1.76%
OC[C@H]1O[C@@H](n2c3ccc(Cl)cc3c3c(-c4cc5ccccc5o4)ncnc32)C(O)[C@H]1O (stereo partly specified) | 8.56% | 8.5% | 3.55%
Cc1cc(NCC(C)C)c2[nH]nc(-c3ccccc3)c2n1 | 16.32% | 0.11% | -5.87%
c1ccc(Oc2ccc(-c3cc(N4CCOCC4)[nH]n3)cc2)cc1 | 8.77% | 5.83% | -7.11%
COC(=O)c1c(NC(=O)c2cc3ccccc3oc2=O)sc2c1CCN(Cc1ccccc1)C2 | 12.75% | 2.23% | -2.1%
CCc1ccc(S(=O)(=O)Nc2cc(CN3CCN(CCC(C)C)CC3)ccc2C)cc1 | 18.36% | 4.16% | -6.26%
O=C(NC1CC1)c1ccc(N2CCOc3ccc(Cl)cc32)s1 | 15.81% | 6.64% | 31.76%
COc1ccc(Oc2ccc([C@@H](C)N(C)c3ncc4c(N)nc(N)nc4n3)cc2)cc1 | 18.87% | 5.99% | -6.67%
CN1CCN(c2nccc3[nH]c(-c4cccc(F)c4)cc23)CC1 | 12.23% | 5.85% | 5.1%
c1ccc(Oc2ccc(-c3cc(C4CCOCC4)[nH]n3)cc2)cc1 | 16.38% | 7.75% | 0.97%
COC(=O)c1ccc(F)cc1NS(=O)(=O)c1cccc(-c2cnn(Cc3ccccc3)c2)c1 | 14.02% | 6.83% | 12.85%
CC(C)(C)n1nc(Cc2cccc3ccccc23)c2c(N)ncnc21 | 2.54% | 3.16% | -9.17%
